# About 79,000 compounds went through this panel and 15% of them were active in at least one assay; those are over-represented in the sample as a whole. Calls of active or inactive are those of the source. Cut-off read from the data, not from the text of the source: active = growth inhibition above about 70%; inactive = the rest.
# Assay: NCI Yeast Anticancer Drug Screen. Data for the bub3 strain (AID 167)
# Settings: S. cerevisiae bub3 mutant strain, at 50.0 µM, active compounds read high
# Experimental: Growth inhibition of yeast strains with defined genetic alterations is measured as a screen for potential anti-cancer activity. Selected strains with alterations in DNA damage repair or cell cycle control were exposed to compounds and growth inhibition was measured relative to vehicle treated controls. The strain used in this assay is bub3
row,Structure (SMILES),growth inhibition
1,O=C(Cc1nc2sc3c(c2c(=O)[nH]1)CCCC3)Nc1ccccc1,-4% (inactive)
2,CCOC(=O)c1sc(SC)nc1NC(=O)c1ccc(OC)cc1,2.1% (inactive)
3,CCCCCC(O)(CCCC)CCCC,-0.55% (inactive)
4,CCOc1cc2c(cc1OC)c[n+](C)c1c3cc(OC)c(OC)cc3ccc21,-6.05% (inactive)
5,N#CC(C(=O)CCC(=O)Nc1ccc(Cl)c(Cl)c1)c1ccc(Cl)cc1 (stereo not given),8.4% (inactive)
6,O=C(O)c1cc(C(=O)O)cc(S(=O)(=O)NCCO)c1,3% (inactive)
7,Cc1ccc(NC(=O)NCc2ccncc2)cc1NC(=O)NCc1ccncc1,30.9% (inactive)
8,CCCCCCN(C(=O)Oc1ccccc1)C(C#N)c1ccccc1 (stereo not given),1.75% (inactive)
9,O=C(NNC(=O)c1ccccc1Br)c1ccccc1,-21.5% (inactive)
10,COC1OC2COC(c3ccccc3)OC2C(N=[N+]=[N-])C1O (stereo not given),-7.45% (inactive)
11,C[N+](C)(C)CCOC(=O)/C=C/c1cnc[nH]1,6.4% (inactive)
12,CC1(C)C2CCC1(C)C(NC(=O)COCCOCC(N)=O)C2 (stereo not given),-54.9% (inactive)
13,C=CCCNC(=S)S,4% (inactive)
14,Nc1ccc(N=Nc2ccc(OCCN(CCO)CCO)cc2)c(N)n1,21.6% (inactive)
15,CCCCCCNC(C)=O,-5.5% (inactive)
16,OC1COC(C2CCCO2)OC1 (stereo not given),-13.7% (inactive)
17,CCOC(=O)c1ccc(NC(=O)Oc2ccc(SC)cc2)cc1,23.4% (inactive)
18,CCOC(=O)C/C(C)=C1/N=C(c2ccccc2)OC1=O,37% (inactive)
19,CC(=O)OCC1OC(n2cc(F)c(=O)[nH]c2=O)C(OC(C)=O)C1OC(C)=O (stereo not given),-16.4% (inactive)
20,COc1ccc(C2=Nc3cccc4c3N(CCC4)C2c2ccc(OC)cc2)cc1 (stereo not given),-2.95% (inactive)

row,Structure (SMILES),growth inhibition
1,CN1CCN(CC2C3CCC(C3)C2O)CC1 (stereo not given),-4.7% (inactive)
2,CCOC(=O)C(Cc1ccc([N+](=O)[O-])cc1)NC(=O)CC1c2ccccc2-c2ccccc21 (stereo not given),-9.9% (inactive)
3,O=[N+]([O-])c1cc(Cl)ccc1Sc1ccccc1,24.7% (inactive)
4,C[n+]1ccccc1/C=C/c1ccc2c(c1)OCO2,29.9% (inactive)
5,O=C(O)/C=C\C(=O)Nc1ccc(C(=O)NCC(=O)O)cc1,-11.8% (inactive)
6,Nc1ccc(C(=O)Oc2ccc(OC(=O)c3ccccc3)cc2)cc1,0.4% (inactive)
7,Cn1cc(C(=O)C2CCCCC2)ccc1=O,-14.2% (inactive)
8,O=c1[nH]nc(-c2ccc(Cl)cc2)[nH]1,-5.8% (inactive)
9,COc1ccc(/C=N/N2CN(C(C)C(=O)O)C(O)(CCl)N=C2N)cc1OC (stereo not given),5.1% (inactive)
10,CCCCNC(=O)c1cc(S(=O)(=O)n2cc[nH]c2=O)c(SC)cc1Cl,-5.05% (inactive)
11,CCN(CC)CCn1c2c3ccccc3ccc2c2oc(=O)c3ccccc3c21,-7.5% (inactive)
12,CC1(C)C=C(N2CCCCC2)C(=O)c2ccccc21,-9.1% (inactive)
13,CCC(=O)OCC(OC(=O)CC)c1ccccc1 (stereo not given),3.75% (inactive)
14,O=CCS,-31.2% (inactive)
15,O=C(O)C1=C(C(=O)Nc2ccc(NC(=O)C3=C(C(=O)O)C4C=CC3C4)cc2)C2C=CC1C2,0.25% (inactive)
16,C[C@]12CC=CC(=O)[C@@]1(C)CCC(=O)C2,-4.7% (inactive)
17,O=C1CCC23CC(C=CC=C12)n1c(=O)n(-c2ccccc2)c(=O)n13 (stereo not given),-14.7% (inactive)
18,O=C(O)c1c(Cl)c(Cl)c(Cl)c(Cl)c1C(=O)Nc1ccccc1F,1.5% (inactive)
19,Nc1ccc(C(=O)N/N=C/C=C/c2ccccc2)cc1,30.4% (inactive)
20,O=NN(Cc1ccccc1)c1ccc(OCc2ccccc2)c(NC(=O)CCC2OCCO2)c1,39.9% (inactive)
